Values joined by “and” are separate entries in the source; they are usually repeats but may differ in a detail not shown here. Identical values can stand only once. This is part of a sample that, as a whole, favours compounds with a hit. Of some 79,000 tested, about 15% had one in any assay. Some compounds were tested as several samples or in several runs, with calls that do not always agree. Active and inactive are the calls of the source. Rule as the data show it: active = growth inhibition above about 70%; inactive = the rest.

Assay [1] in a line: NCI Yeast Anticancer Drug Screen. Data for the rad50 strain (AID 155).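 Also: 0% = growth of vehicle-only cultures of the same strain.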 Particulars: S. cerevisiae rad50 strain growth inhibition, stronger effect = higher value. An outline of the steps:
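Compounds were tested on a yeast strain with an engineered DNA damage repair alteration; the reported value is growth inhibition normalised to vehicle treatment.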

Assay [2] is described as follows: NCI Yeast Anticancer Drug Screen. Data for the mec2-1 strain (AID 157). Particulars: S. cerevisiae mec2-1 strain, stronger effect = higher value. An outline of the steps: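 Yeast mec2-1 mutant treated with compound. Readout: growth inhibition vs vehicle controls.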
Assay [3] is described as follows: NCI Yeast Anticancer Drug Screen. Data for the sgs1 mgt1 strain (AID 161).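 Also: 0% = growth of cultures given vehicle only.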 Particulars: S. cerevisiae sgs1 mgt1 strain, stronger effect = higher value. An outline of the steps:
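Test agents were incubated with a DNA-repair-mutant yeast strain. Growth was then read and compared against vehicle-treated controls.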

A short description of assay [4]: NCI Yeast Anticancer Drug Screen. Data for the cln2 rad14 strain (AID 165).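 Also: 0% = growth equal to vehicle treated cultures.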 Particulars: S. cerevisiae cln2 rad14 strain, stronger effect = higher value. An outline of the steps:
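cln2 rad14 yeast strain; compound exposure; growth inhibition read vs vehicle controls.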

Assay [5] in a line: NCI Yeast Anticancer Drug Screen. Data for the bub3 strain (AID 167). To be noted: S. cerevisiae bub3 mutant strain, stronger effect = higher value. In a few lines: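 Growth of a checkpoint-deficient yeast mutant is measured after compound exposure. Values represent inhibition relative to vehicle.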
Assay [6] in a line: NCI Yeast Anticancer Drug Screen. Data for the mlh1 rad18 strain (AID 175). To be noted: S. cerevisiae mlh1 rad18 strain growth inhibition, stronger effect = higher value. An outline of the steps:
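Yeast w/ defined DNA-repair lesions; compound exposure; growth vs vehicle controls → % inhibition.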

The mark [7] stands for this setting: at 5.0 µM (retest, dose inferred, filed as 0.5).
[8] abbreviates: at 50.0 µM (retest, dose inferred, filed as 5.0).

Take `CN1CCN(CN2C(=O)C3C4C=CC(C3C2=O)C2C3C(=O)N(CN5CCN(C)CC5)C(=O)C3C42)CC1` (stereo not drawn): the growth inhibition in assay [1] (setting [7]) is -3% (inactive); in assay [1] (setting [8]) it was -12% (inactive); in assay [1] (at 50.0 µM) it was -28.4% (inactive) and -8.45% (inactive) and -17.1% (inactive); in assay [2] (setting [7]), 1% (inactive); in assay [2] (setting [8]), 30% (inactive); in assay [2] (at 50.0 µM), -28.4% (inactive) and 11.8% (inactive) and -15.2% (inactive). Moreover, the growth inhibition in assay [3] (setting [7]) was -1% (inactive); in assay [3] (setting [8]), 0% (inactive); in assay [3] (at 50.0 µM), -18.7% (inactive) and 18.9% (inactive) and -32.5% (inactive); in assay [4] (setting [7]) it was -10% (inactive); in assay [4] (setting [8]) it was -9% (inactive); in assay [4] (at 50.0 µM), -7.45% (inactive) and 32.5% (inactive) and -40.9% (inactive). In addition, the growth inhibition was 11% (inactive) in assay [5] (setting [7]); 2% (inactive) in assay [5] (setting [8]); -13.5% (inactive) and -11.5% (inactive) and -76% (inactive) in assay [5] (at 50.0 µM); -1% (inactive) in assay [6] (setting [7]); 18% (inactive) in assay [6] (setting [8]); -4.4% (inactive) and -31.1% (inactive) and -65% (inactive) in assay [6] (at 50.0 µM).

Regarding `CC(C)(C)c1ccc(-c2c3ccccc3cc3ccccc23)cc1`, the growth inhibition in assay [1] (setting [7]) was -1% (inactive); in assay [1] (setting [8]) it was -1% (inactive); in assay [1] (at 50.0 µM), -2.45% (inactive); in assay [2] (setting [7]) it was -1% (inactive); in assay [2] (setting [8]), -1% (inactive); in assay [2] (at 50.0 µM), -4.85% (inactive). Also, the growth inhibition was -5% (inactive) in assay [3] (setting [7]); -2% (inactive) in assay [3] (setting [8]); 7.55% (inactive) in assay [3] (at 50.0 µM); 2% (inactive) in assay [4] (setting [7]); -1% (inactive) in assay [4] (setting [8]); 30.1% (inactive) in assay [4] (at 50.0 µM). Further, the growth inhibition is 1% (inactive) in assay [5] (setting [7]); 16% (inactive) in assay [5] (setting [8]); 0.8% (inactive) in assay [5] (at 50.0 µM); -1% (inactive) in assay [6] (setting [7]); 2% (inactive) in assay [6] (setting [8]); -2.2% (inactive) in assay [6] (at 50.0 µM).

Take `Nc1c2ccccc2nc2ccccc12`: the growth inhibition is 51% (inactive) and 41% (inactive) in assay [1] (setting [7]); 92% (active) and 90% (active) in assay [1] (setting [8]); 94.5% (active) and 92.5% (active) in assay [1] (at 50.0 µM); 18% (inactive) and 19% (inactive) in assay [2] (setting [7]); 66% (inactive) and 70% (active) in assay [2] (setting [8]); 60.8% (inactive) and 60.3% (inactive) in assay [2] (at 50.0 µM). Moreover, the growth inhibition in assay [3] (setting [7]) was 20% (inactive) and 18% (inactive); in assay [3] (setting [8]), 73% (active) and 68% (inactive); in assay [3] (at 50.0 µM), 75.8% (active) and 74% (active); in assay [4] (setting [7]), 25% (inactive); in assay [4] (setting [8]), 51% (inactive) and 65% (inactive); in assay [4] (at 50.0 µM), 54.5% (inactive) and 79% (active). Also, the growth inhibition in assay [5] (setting [7]) is 5% (inactive) and -1% (inactive); in assay [5] (setting [8]), 79% (active) and 73% (active); in assay [5] (at 50.0 µM) it was 63.6% (inactive) and 75.5% (active); in assay [6] (setting [7]), 21% (inactive) and 25% (inactive); in assay [6] (setting [8]) it was 86% (active); in assay [6] (at 50.0 µM) it was 90.6% (active) and 88.5% (active).

As for `COc1ccc(/C=C2\C=Nc3ccccc32)cc1`, the growth inhibition in assay [1] (setting [7]) was 12% (inactive); in assay [1] (setting [8]), -10% (inactive); in assay [1] (at 50.0 µM) it was 12.7% (inactive); in assay [2] (setting [7]), -3% (inactive); in assay [2] (setting [8]), 10% (inactive); in assay [2] (at 50.0 µM), -5.7% (inactive). Besides, the growth inhibition is 0% (inactive) in assay [3] (setting [7]); -3% (inactive) in assay [3] (setting [8]); 17.9% (inactive) in assay [3] (at 50.0 µM); 28% (inactive) in assay [4] (setting [7]); 25% (inactive) in assay [4] (setting [8]); 10.4% (inactive) in assay [4] (at 50.0 µM). The growth inhibition was 18% (inactive) in assay [5] (setting [7]); 30% (inactive) in assay [5] (setting [8]); 33.7% (inactive) in assay [5] (at 50.0 µM); 12% (inactive) in assay [6] (setting [7]); 11% (inactive) in assay [6] (setting [8]); 4.55% (inactive) in assay [6] (at 50.0 µM).

With `COC(=O)C#CC(=O)OC`, the growth inhibition in assay [1] (setting [7]) was 14% (inactive); in assay [1] (setting [8]) it was 96% (active); in assay [1] (at 50.0 µM), 32% (inactive) and -2.9% (inactive); in assay [2] (setting [7]) it was 14% (inactive); in assay [2] (setting [8]) it was 99% (active); in assay [2] (at 50.0 µM) it was 9.8% (inactive) and 77.9% (active). In addition, the growth inhibition in assay [3] (setting [7]) was -15% (inactive); in assay [3] (setting [8]), 84% (active); in assay [3] (at 50.0 µM), 7.05% (inactive) and 45% (inactive); in assay [4] (setting [7]), 21% (inactive); in assay [4] (setting [8]), 96% (active); in assay [4] (at 50.0 µM), 17.9% (inactive) and 9.6% (inactive). In addition, the growth inhibition is -18% (inactive) in assay [5] (setting [7]); 99% (active) in assay [5] (setting [8]); 0.8% (inactive) and 74% (active) in assay [5] (at 50.0 µM); -2% (inactive) in assay [6] (setting [7]); 98% (active) in assay [6] (setting [8]); 21.8% (inactive) and 49.8% (inactive) in assay [6] (at 50.0 µM).

For the compound `Oc1c(Cl)cc(Cl)cc1Cc1cc(Cl)cc(Cl)c1O`, the growth inhibition in assay [1] (setting [7]) was 93% (active) and 80% (active); in assay [1] (setting [8]) it was 98% (active); in assay [1] (at 50.0 µM) it was 98.2% (active) and 99% (active); in assay [2] (setting [7]), 86% (active) and 85% (active); in assay [2] (setting [8]), 99% (active); in assay [2] (at 50.0 µM) it was 98.8% (active) and 99.2% (active). Besides, the growth inhibition in assay [3] (setting [7]) is 92% (active) and 85% (active); in assay [3] (setting [8]), 98% (active); in assay [3] (at 50.0 µM), 98.1% (active) and 99.4% (active); in assay [4] (setting [7]), 97% (active) and 84% (active); in assay [4] (setting [8]), 99% (active) and 98% (active); in assay [4] (at 50.0 µM), 99% (active). Moreover, the growth inhibition in assay [5] (setting [7]) is 88% (active) and 74% (active); in assay [5] (setting [8]), 98% (active); in assay [5] (at 50.0 µM), 98.4% (active) and 99.3% (active); in assay [6] (setting [7]) it was 94% (active) and 89% (active); in assay [6] (setting [8]), 98% (active); in assay [6] (at 50.0 µM), 98.5% (active) and 99.2% (active).

(Values after PubChem BioAssay (NCI).)
